This passage reports growth results from PubChem BioAssay (NCI).

This is part of a sample that, as a whole, favours compounds with a hit. Of some 83,000 tested, about 20% had one in any assay.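 96-well plates, one dose, 48 hours. Percent growth reported; active if below 10.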 A number with no mark means an inactive call. The source made the active and inactive calls.

Some test systems named below: NCI-H23 lung; NCI-H226 lung; NCI-H322M lung; HOP-62 NSCLC; NCI-H460 lung; HOP-92 NSCLC; NCI-H522 lung; A549/ATCC NSCLC; 786-0 renal; COLO 205 colon.
Common to all, as to experiment: NCI-60 one-dose screen, 48 h (100 = growth as untreated, 0 = no growth, -100 = all killed)
Holding throughout (conditions): 10 µM unless noted

As for `O=[N+]([O-])c1cccc(/C=N\Nc2ccccc2)c1`, the growth with NCI-H23 lung was 88.5%; with NCI-H226 lung, 70.1%; with NCI-H322M lung, 81.1%; in the assay with HOP-62 NSCLC it was 84%; in the assay on NCI-H460 lung, 77.1%; in the assay with HOP-92 NSCLC it was 66%. The growth with NCI-H522 lung was 54.9%; with A549/ATCC NSCLC it was 67.4%; in the assay on 786-0 renal it was 74.4%; in the assay on COLO 205 colon it was 85.4%.
As for `CCN(CC)CCCCCCNc1ccnc2cc(Cl)ccc12`, the growth in the assay on NCI-H23 lung was 83.4%; with NCI-H226 lung, 108%; with NCI-H322M lung, 96.2%; with HOP-62 NSCLC, 82.6%; with NCI-H460 lung, 92.9%; with HOP-92 NSCLC, 98.8%. In addition, the growth was 125% in the assay with NCI-H522 lung, 96.2% in the assay with A549/ATCC NSCLC, 90.9% in the assay on 786-0 renal and 9.2% (active) in the assay on COLO 205 colon.
For the molecule `O=C1c2cc3c(cc2-c2c1c1ccc(Cl)cc1c(=O)n2C[C@H](O)[C@@H](O)[C@H](O)CO)OCO3`, the growth in the assay with NCI-H23 lung is -18% (active); in the assay on NCI-H226 lung, -49.6% (active); with NCI-H322M lung, 12.6%; in the assay on HOP-62 NSCLC, -43.1% (active); in the assay with NCI-H460 lung, 0.505% (active); in the assay on HOP-92 NSCLC it was 12.4%. In addition, the growth is -59.5% (active) in the assay with NCI-H522 lung, -75.8% (active) in the assay on A549/ATCC NSCLC, 4.87% (active) with 786-0 renal and -16.6% (active) with COLO 205 colon.
Consider `COc1cc2nc(Cl)nc(Nc3cccc(C(=O)/C=C/c4ccc(F)cc4)c3)c2cc1OC`, for which the growth was 76% in the assay with NCI-H23 lung; 73.2% with NCI-H226 lung; 86.5% with NCI-H322M lung; 85.9% in the assay on HOP-62 NSCLC; 95.4% with NCI-H460 lung; 75.3% with HOP-92 NSCLC. The growth in the assay on NCI-H522 lung is 73.4%; in the assay on A549/ATCC NSCLC, 70.2%; in the assay with 786-0 renal it was 57.7%; with COLO 205 colon it was 89.5%.
Consider `COc1cc2c3c(c4c5ccccc5[nH]c4c2c(OC)c1OC)C(=O)N(O)C3=O`, for which the growth with NCI-H23 lung is 54.9%; with NCI-H226 lung, 42.6%; with NCI-H322M lung, 37.4%; with HOP-62 NSCLC, 38%; in the assay on NCI-H460 lung it was 26.9%; in the assay with HOP-92 NSCLC, 78.4%. The growth with NCI-H522 lung is 45.7%; in the assay with A549/ATCC NSCLC it was 60.3%; with 786-0 renal it was 69.6%; with COLO 205 colon, 61.1%.
On to `CCCCC(=O)OC1CCCCC1C` (stereo not given), for which the growth with NCI-H23 lung is 97.3%; in the assay on NCI-H226 lung, 79.1%; in the assay on NCI-H322M lung, 111%; with HOP-62 NSCLC, 98.9%; in the assay on NCI-H460 lung, 104%; in the assay with HOP-92 NSCLC, 77.6%. Moreover, the growth is 83% with NCI-H522 lung, 72.3% in the assay with A549/ATCC NSCLC, 92.4% in the assay on 786-0 renal and 100% in the assay with COLO 205 colon.
On to `CC(=O)Nc1cc(F)cc(C(F)(F)F)c1Cl`, for which the growth in the assay with NCI-H23 lung was 92.2%; in the assay on NCI-H226 lung it was 91%; with NCI-H322M lung, 98.7%; in the assay with HOP-62 NSCLC it was 99.3%; with NCI-H460 lung, 98.6%; in the assay on HOP-92 NSCLC, 93.7%. Further, the growth in the assay with NCI-H522 lung was 100%; in the assay on A549/ATCC NSCLC, 103%; with 786-0 renal, 94.3%; in the assay with COLO 205 colon, 109%.
In the case of `COc1cccc(-c2nn(-c3ccccc3)cc2-c2ccnc(NCCCN)c2)c1`, the growth is 60% in the assay on NCI-H23 lung; 78.7% in the assay on NCI-H226 lung; 78.5% with NCI-H322M lung; 47.9% in the assay with HOP-62 NSCLC; 27.9% in the assay with NCI-H460 lung; 32.3% in the assay on HOP-92 NSCLC. The growth was 83.4% in the assay with NCI-H522 lung, 68% in the assay with A549/ATCC NSCLC, 52.1% in the assay on 786-0 renal and 26.1% with COLO 205 colon.
For `COc1ccc(/C=C/C(=O)NCCO)cc1`, the growth was 96.6% in the assay with NCI-H23 lung; 97.9% in the assay on NCI-H226 lung; 97.6% with NCI-H322M lung; 87.7% with HOP-62 NSCLC; 103% with NCI-H460 lung; 105% in the assay with HOP-92 NSCLC. The growth in the assay on NCI-H522 lung is 82%; in the assay on A549/ATCC NSCLC it was 79.7%; in the assay on 786-0 renal, 100%; in the assay with COLO 205 colon, 112%.
`C=C(C)[C@@H]1CC[C@]2(C)CC[C@]3(C)[C@H](CC[C@@H]4[C@@]5(C)CCCNC(C)(C)[C@@H]5CC[C@]43C)[C@@H]12`: the growth with NCI-H23 lung was 94.1%; in the assay on NCI-H226 lung, 96.5%; with NCI-H322M lung it was 99.5%; in the assay on HOP-62 NSCLC it was 101%; with NCI-H460 lung, 48.4%; in the assay on HOP-92 NSCLC, 76.6%. The growth was 106% with NCI-H522 lung, 51.3% in the assay with A549/ATCC NSCLC, 102% in the assay on 786-0 renal and 8.77% (active) in the assay on COLO 205 colon.
Take `CC1(C)C(=O)/C(=C\c2cccnc2)C[C@]2(C)[C@H]3CC[C@@H]4[C@@H](C(=O)/C=C/c5ccncc5)CC[C@@]4(C)[C@]3(C)CC[C@@H]12`: the growth in the assay on NCI-H23 lung was 5.99% (active); in the assay on NCI-H226 lung, 1.56% (active); in the assay with NCI-H322M lung it was 39.9%; with HOP-62 NSCLC, 2.07% (active); in the assay with NCI-H460 lung, 23.7%; with HOP-92 NSCLC, 16.1%. For the same molecule, the growth with NCI-H522 lung was 30.1%; in the assay with A549/ATCC NSCLC it was 1.98% (active); in the assay with 786-0 renal it was -55.7% (active); with COLO 205 colon, 12.3%.
For `COc1ccc(/C=C/C(=O)c2ccc([N+](=O)[O-])cc2)cc1`, the growth is 104% in the assay on NCI-H23 lung; 102% with NCI-H226 lung; 102% in the assay with NCI-H322M lung; 104% with HOP-62 NSCLC; 110% in the assay on NCI-H460 lung; 87.7% in the assay with HOP-92 NSCLC. The growth was 83.7% with NCI-H522 lung, 100% in the assay on A549/ATCC NSCLC, 94.7% in the assay with 786-0 renal and 114% with COLO 205 colon.
As to `Cn1cc(-c2csc(-c3c[nH]c4ccc(F)cc34)n2)c2cccnc21`, the growth in the assay with NCI-H23 lung was 50.4%; in the assay with NCI-H226 lung it was 59.7%; in the assay on NCI-H322M lung, 74.8%; in the assay with HOP-62 NSCLC it was 43.2%; in the assay on NCI-H460 lung, 11.4%; in the assay on HOP-92 NSCLC it was 71.9%. For the same molecule, the growth is 12.6% in the assay with NCI-H522 lung, 46.5% in the assay on A549/ATCC NSCLC, 66.6% in the assay with 786-0 renal and 35.6% with COLO 205 colon.
